MITF TRPM1 inh – reduces MITF-dependent TRPM1 promoter luciferase signal; SK-MEL-5 TRPM1 promoter luciferase, 24 h; inhibition, % at 12.5 µM; 330,000 tested, 0.83% active; AID 488899;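 active means mean inhibition across replicates of 60% or more, whatever share of single replicates reaches that level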
Peg3 promoter – Peg3 promoter activity inhibition; HeLa PEG-Prom luciferase reporter, luminescence, overnight; inhibition, % at 20 µM; 360,000 tested, 1.7% active;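 active means inhibition of at least 50% at 20 µM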
TROY NFkB inh – TROY signaling inhibition. Q293 LMP1-TROYcd NF-kB luciferase reporter, 4 h. inhibition, % at 10 µM. 360,000 tested, 0.98% active;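 active means compounds whose plate-normalised and pattern-corrected inhibition of the luciferase reporter signal at the single screening dose is 50% or more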
EBV LMP1 NFkB – Epstein-Barr LMP1 NF-kappaB reporter inhibition. LMP1-induced NF-kappaB luciferase reporter cells, luminescence. inhibition, % at 12.5 µM. 350,000 tested, 0.69% active. AID 504558; in the data active means inhibition above about 41%;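 further: 0% = neutral control wells and 100% = reference inhibitor control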
TWEAK-Fn14 inh – blocks TWEAK-Fn14 interaction in a reporter cell assay; TWEAK-stimulated Fn14 reporter cells, luciferase luminescence, 8 h; inhibition, % at 10 µM; 360,000 tested, 2% active; AID 1159606; in the data active means inhibition above about 50%
HIF-2a inh – HIF-2a inhibition. inhibition, % at 18.8 µM. 360,000 tested, 0.72% active. 786-0 RCC cells HIF-2a reporter, luciferase luminescence, overnight. AID 624352;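 active means inhibition of the luminescence signal of 40% or more relative to plate controls, in a single-dose primary screen at 18.75 µM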
Mdm2 MdmX conf – Mdm2/MdmX (human) interaction inhibition, confirmed | inhibition, % at 8 µM | AID 504601 | 740 tested, 99% active | SaOS-2 split-luciferase Mdm2/MdmX complementation, luminescence | shares compounds with HIF-2a inh;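 active means mean inhibition of the luminescence signal across two replicates at or above 26 percent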
HIF-2a inh conf – HIF-2a inhibition, single concentration confirmation; shares compounds with HIF-2a inh; 786-0 RCC cells, HIF-2a luciferase reporter luminescence, overnight; inhibition, % at 18.8 µM; 1,800 tested, 56% active;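 active means mean inhibition across four replicates of at least 40 percent at the single tested concentration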
HIF-1a counter – HIF-1a inhibition counter-screen for HIF-2a hits | AID 651589 | 1,800 tested, 72% active | shares compounds with HIF-2a inh | MiaPaCa-2 HIF-1a luciferase reporter, desferoxamine, overnight | inhibition, % at 18.8 µM;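 active means mean inhibition of the reporter signal across four replicates at the single tested dose of 50% or more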
* = called active by the depositor. Compounds with a hit are over-represented: about 4% of the library has one in this group of screens.

Results for COc1ccc(CCn2c(C(C)C)nc3oc4ccccc4c(=O)c3c2=O)cc1 ?
MITF TRPM1 inh: 3; Peg3 promoter: 9; TROY NFkB inh: -16; EBV LMP1 NFkB: 6; TWEAK-Fn14 inh: -4; HIF-2a inh: 4

What do the screens show for `CN1CC2=Cc3ccccc3OC23Oc2ccccc2C=C3C1`?
MITF TRPM1 inh: 17; Peg3 promoter: 69*; TROY NFkB inh: -9; EBV LMP1 NFkB: -6; TWEAK-Fn14 inh: 28; HIF-2a inh: 92*; HIF-2a inh conf: 20; HIF-1a counter: 79*

What do the screens show for `COc1ccc2cc1Oc1ccc(cc1)CC1c3c(cc(OC)c4c3Oc3cc5c(cc3O4)CCNC5C2)CCN1C` (stereo not drawn)?
MITF TRPM1 inh: 109*; Peg3 promoter: 102*; TROY NFkB inh: 2; EBV LMP1 NFkB: -32; TWEAK-Fn14 inh: -66; HIF-2a inh: 54*; HIF-2a inh conf: 3; HIF-1a counter: 106*

What do the screens show for `C[C@@H]1CN([C@H](C)CO)C(=O)CCCn2cc(nn2)CO[C@H]1CN(C)S(=O)(=O)c1ccccc1`?
Peg3 promoter: 3; TROY NFkB inh: -3; EBV LMP1 NFkB: 5; TWEAK-Fn14 inh: 5; HIF-2a inh: 13

How did CCN(CC)C(=O)c1nc[nH]c1C(=O)N1CCc2ccccc2C1 do in these assays?
MITF TRPM1 inh: -4; Peg3 promoter: -4; TROY NFkB inh: -16; EBV LMP1 NFkB: 2; TWEAK-Fn14 inh: -5; HIF-2a inh: 12

Results for Cc1ccc(C(=O)Nc2cccnc2)cc1Cl ?
MITF TRPM1 inh: -26; Peg3 promoter: -163; TROY NFkB inh: -52; EBV LMP1 NFkB: -18; TWEAK-Fn14 inh: -27; HIF-2a inh: -184

How did COc1ccc(C(=O)Nn2c(SCC(=O)NCC3CCCO3)nc3ccccc3c2=O)cc1 (stereo not drawn) do in these assays?
MITF TRPM1 inh: -2; Peg3 promoter: 13; TROY NFkB inh: 78*; EBV LMP1 NFkB: 39; TWEAK-Fn14 inh: 95*; HIF-2a inh: 49*; HIF-2a inh conf: 60*; HIF-1a counter: 49

What do the screens show for `Cc1cccc(C)c1N(CC(=O)NCc1ccco1)C(=O)CNS(=O)(=O)c1ccc(F)cc1`?
MITF TRPM1 inh: 8; Peg3 promoter: 7; TROY NFkB inh: -7; EBV LMP1 NFkB: 1; TWEAK-Fn14 inh: 27; HIF-2a inh: 6

Results for O=C1Nc2ccc(Br)cc2/C1=C/C(=O)c1ccc2c(c1)OCO2 ?
MITF TRPM1 inh: 66*; Peg3 promoter: 53*; TROY NFkB inh: 12; EBV LMP1 NFkB: 3; TWEAK-Fn14 inh: -16; HIF-2a inh: 45*; HIF-2a inh conf: -33; HIF-1a counter: 95*

What do the screens show for `Cc1ccc(S(=O)(=O)N2CCOCC2)cc1C(=O)NCCc1ccc(Cl)cc1`?
MITF TRPM1 inh: -6; Peg3 promoter: -10; TROY NFkB inh: 5; EBV LMP1 NFkB: 4; TWEAK-Fn14 inh: 19; HIF-2a inh: 9

What do the screens show for `O=C(C=Cc1ccccc1)CC(c1ccccc1)N1CCOCC1` (stereo not drawn)?
MITF TRPM1 inh: 76*; Peg3 promoter: 108*; TROY NFkB inh: -7; EBV LMP1 NFkB: -49; TWEAK-Fn14 inh: 92*; HIF-2a inh: 70*; HIF-2a inh conf: -26; HIF-1a counter: 102*

How did CCn1nc([N+](=O)[O-])c(C(C#N)c2nc3cc(C(F)(F)F)ccc3s2)c(Cl)c1=O (stereo not drawn) do in these assays?
MITF TRPM1 inh: 24; Peg3 promoter: 14; TROY NFkB inh: 65*; EBV LMP1 NFkB: 7; TWEAK-Fn14 inh: -12; HIF-2a inh: -16; Mdm2 MdmX conf: 97*

Results for CC(C)(C)C(=O)/C(=C/c1ccncc1)n1cncn1 ?
MITF TRPM1 inh: 82*; Peg3 promoter: 101*; TROY NFkB inh: 51*; EBV LMP1 NFkB: 38; TWEAK-Fn14 inh: 83*; HIF-2a inh: 93*; Mdm2 MdmX conf: 102*; HIF-2a inh conf: 62*; HIF-1a counter: 106*

What do the screens show for `COc1ccc(-c2c(-c3ccc(O)cc3O)n[nH]c2C(F)(F)F)cc1`?
MITF TRPM1 inh: 28; Peg3 promoter: 0; TROY NFkB inh: 19; EBV LMP1 NFkB: -10; TWEAK-Fn14 inh: 39; HIF-2a inh: 16

How did CC(=O)Nc1ccc(S(=O)(=O)Nc2nc3ccccc3nc2N2CCc3ccccc3C2)cc1 do in these assays?
MITF TRPM1 inh: 25; Peg3 promoter: -152; TROY NFkB inh: -13; EBV LMP1 NFkB: -9; TWEAK-Fn14 inh: 15; HIF-2a inh: -197

How did CCOC(=O)N1CCC(N2C(=O)c3ccccc3C2Nc2ccc3c(C)cc(=O)oc3c2)CC1 (stereo not drawn) do in these assays?
MITF TRPM1 inh: 10; Peg3 promoter: -7; TROY NFkB inh: 10; EBV LMP1 NFkB: 3; TWEAK-Fn14 inh: -8; HIF-2a inh: -1

What do the screens show for `Cc1ccc(C(C)C)cc1S(=O)(=O)Nc1cccnc1`?
MITF TRPM1 inh: 14; Peg3 promoter: 21; TROY NFkB inh: -5; EBV LMP1 NFkB: 5; TWEAK-Fn14 inh: -9; HIF-2a inh: 2

Results for CCS(=O)(=O)c1ncc(Cl)c(C(=O)Nc2ccc(S(=O)(=O)N3CCC(C)CC3)cc2)n1 ?
MITF TRPM1 inh: 97*; Peg3 promoter: 105*; TROY NFkB inh: 85*; EBV LMP1 NFkB: 8; TWEAK-Fn14 inh: 95*; HIF-2a inh: 86*; Mdm2 MdmX conf: 103*; HIF-2a inh conf: 99*; HIF-1a counter: 103*

Results for CC1=C(C)/C(=N\OS(=O)(=O)c2ccccc2)C=CC1=O ?
MITF TRPM1 inh: 44; Peg3 promoter: 106*; TROY NFkB inh: -20; EBV LMP1 NFkB: -11; TWEAK-Fn14 inh: 29; HIF-2a inh: 86*; Mdm2 MdmX conf: 103*

Results for C=CCn1c(C)cc(C(=O)Cn2ncc(Cl)c(Cl)c2=O)c1C ?
MITF TRPM1 inh: 67*; Peg3 promoter: 101*; TROY NFkB inh: -23; EBV LMP1 NFkB: -47; TWEAK-Fn14 inh: 48; HIF-2a inh: 94*; HIF-2a inh conf: 3; HIF-1a counter: 105*

What do the screens show for `Cc1cc(C)cc(OCC(=O)NCC2CCCO2)c1` (stereo not drawn)?
MITF TRPM1 inh: 9; Peg3 promoter: 45; TROY NFkB inh: 73*; EBV LMP1 NFkB: 20; TWEAK-Fn14 inh: 89*; HIF-2a inh: 52*; HIF-2a inh conf: 69*; HIF-1a counter: 70*

How did Cc1ccc(NC(=O)c2cc(N3C(=O)C=CC3=O)ccc2N2CCOCC2)cc1 do in these assays?
MITF TRPM1 inh: 80*; Peg3 promoter: 108*; TROY NFkB inh: -7; EBV LMP1 NFkB: 1; TWEAK-Fn14 inh: 15; HIF-2a inh: 69*; HIF-2a inh conf: 69*; HIF-1a counter: 18

How did CCCCCCOC(=O)c1ccc(N)cc1 do in these assays?
MITF TRPM1 inh: -46; Peg3 promoter: -317; TROY NFkB inh: -44; EBV LMP1 NFkB: 3; TWEAK-Fn14 inh: -22; HIF-2a inh: -298

Results for Clc1ccccn1 ?
MITF TRPM1 inh: -1; Peg3 promoter: -2; TROY NFkB inh: 2; EBV LMP1 NFkB: 0; TWEAK-Fn14 inh: 13; HIF-2a inh: 10

Screens as filed in PubChem BioAssay.
